Test results published in PubChem BioAssay (EPA / NIEHS).
Active and inactive are the calls of the source. Rule for the calls: active = hit-call score of the fitted dose curve at least 0.9, where 1 is the maximum; inactive = score below 0.9.

Each molecule was assayed against X-box-binding protein 1 (Homo sapiens) (UniProt P17861) (assay: ATG_Xbp1_CIS: Attagene CIS-FACTORIAL HepG2 Assay for human X-box Binding Protein 1 (XBP1) (AID 2282972)). Conditions: HepG2 XBP1 cis-element reporter, Attagene multiplex; actives raise or lower the signal.
Sequence of X-box-binding protein 1 (Homo sapiens) (P17861 whole entry, looked up): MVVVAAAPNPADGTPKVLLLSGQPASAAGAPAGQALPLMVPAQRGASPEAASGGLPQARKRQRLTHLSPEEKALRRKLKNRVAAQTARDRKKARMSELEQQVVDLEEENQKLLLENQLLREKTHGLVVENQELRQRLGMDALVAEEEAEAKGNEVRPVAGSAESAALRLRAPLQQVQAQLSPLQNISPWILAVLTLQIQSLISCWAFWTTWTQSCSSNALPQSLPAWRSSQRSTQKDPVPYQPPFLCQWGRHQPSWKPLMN
Experimental: ATG_CIS is a cell-based, multiplexed-readout assay that uses HepG2, a human liver cell line, with measurements taken at 24 hours after chemical dosing in a 24-well plate.ATG_Xbp1_CIS is one of 52 assay component(s) measured or calculated from the ATG_CIS assay. It is designed to make measurements of mRNA induction, a form of inducible reporter, as detected with fluorescence intensity signals by Reverse transcription polymerase chain reaction (RT-PCR) and Capillary electrophoresis technology.Data from the assay component ATG_Xbp1_CIS was analyzed into 1 assay endpoint. This assay endpoint, ATG_Xbp1_CIS, was analyzed with bidirectional fitting relative to DMSO as the negative control and baseline of activity. Using a type of inducible reporter, measures of mRNA for gain or loss-of-signal activity can be used to understand the reporter gene at the transcription factor-level as they relate to the gene XBP1. Furthermore, this assay endpoint can be referred to as a primary readout, because this assay has produced multiple assay endpoints where this one serves a reporter gene function. To generalize the intended target to other relatable targets, this assay endpoint is annotated to the dna binding intended target family, where the subfamily is basic leucine zipper.
Human liver HepG2 cells are transiently transfected with multiple reporter transcription units (MRTUs) in 6-well plates using FuGene 6 reagent (Roche; 3 ml FuGene/1 mg DNA). The MRTU constructs are regulated by a cis-regulating element (promoter). […] A major difference between the CIS and TRANS system is that in CIS activities of endogenous TFs are measured, whereas the TRANS assay evaluates changes in activities of exogenous, chimeric NR-Gal4 proteins. […] At the end of 24 hour incubation, total RNA was isolated using TriZol reagent (Invitrogen). The isolated RNA is then reverse-transcribed using oligo(dT) primer and Mo-MLV reverse transcriptase (Invitrogen) with DNAse I (Ambion) treatment for 30 min. The one-tenth of the produced cDNA was amplified by PCR using Taq DNA polymerase (Invitrogen) and two reporter sequence-specific primers. The PCR products were fluorescently labeled by primer extension with 6-arboxyfluorescein (6-FAM) 5'-labeled reporter sequence-specific primer (2 min at 95 C, 20 s at 68 C and 10 min at 72 C) and these products were digested with 5U of HpaI (New England Biolabs) for 2h at 37 C. The fragments were purified using Qiaquick PCR columns (Qiagen), analyzed on an ABI 3130xL genetic analyzer (Applied Biosystems) with peak positions identified by using a set of X-rhodamine (ROX)-labeled MapMarker1000 molecular weight standards (BioVentures). The raw capillary electrophoresis data was processed using Attagraph software (Attagene).
For `Nc1nnc(-c2ccc([N+](=O)[O-])o2)o1`, the outcome was “inactive”.
For `CC/C=C/CCO`, the outcome was “inactive”.
In the case of `COc1cccc(OC)c1C(=O)O`, the outcome is reported as “inactive”.
With `COC(=O)c1ccccc1` the outcome was “inactive”.
For `CC(C)CC(=O)O`, the outcome was “inactive”.
With `COc1c2occc2cc2ccc(=O)oc12` the outcome was “inactive”.
In the case of `CCCCCCCC#N`, the outcome is reported as “inactive”.
For `NC(N)=Nc1nc(CSCCC(N)=NS(N)(=O)=O)cs1`, the outcome was “inactive”.
`Clc1ccc(Sc2cc(Cl)c(Cl)cc2Cl)cc1` was tested, and the outcome was “inactive”.
For `Cc1ccnc(N)c1`, the outcome was “inactive”.
In the case of `N#CCN(CC#N)CCN(CC#N)CC#N`, the outcome is reported as “inactive”.
In the case of `CCOC(=O)c1ccccc1`, the outcome is reported as “inactive”.
For `NCc1ccccc1`, the outcome was “inactive”.
`C/C=C(\C)C(=O)OCC/C=C\CC` was tested, and the outcome was “inactive”.
With `O=C1NC(=O)[C@@H]2CC=CC[C@H]12` the outcome was “inactive”.
With `O=[N+]([O-])c1ccccc1C(F)(F)F` the outcome was “inactive”.
In the case of `CC1(C)S[C@@H]2[C@H](NC(=O)[C@H](N)c3ccccc3)C(=O)N2[C@H]1C(=O)O`, the outcome is reported as “inactive”.
`Sc1nc2ccccc2s1` was tested, and the outcome was “inactive”.
In the case of `Cc1ccccc1S(=O)(=O)O`, the outcome is reported as “inactive”.
In the case of `CNC[C@H](O)[C@@H](O)[C@H](O)[C@H](O)CO`, the outcome is reported as “inactive”.
With `O=C(c1ccccc1)c1ccccc1O` the outcome was “inactive”.
In the case of `Brc1ccc(Oc2ccc(Br)cc2)cc1`, the outcome is reported as “inactive”.
With `O=C1CCCCCCCCCCCCCC1` the outcome was “inactive”.
For `COC(=O)/C=C\C(=O)OC`, the outcome was “inactive”.
With `CC[N+](CC)(CC(=O)Nc1c(C)cccc1C)Cc1ccccc1` the outcome was “inactive”.
With `CC1=NN(c2cc(Cl)c(S(=O)(=O)O)cc2Cl)C(=O)C1N=Nc1ccc(S(=O)(=O)O)cc1` (stereo not given) the outcome was “inactive”.
With `Oc1ccc(Cl)cc1C1CCCC1` the AC50 was 43.1 µM (active).
For `CCCCCCCCCC/C=C/C1CC(=O)OC1=O` (stereo not given), the outcome was “inactive”.
`CN(C)Cc1cc(C(C)(C)C)c(O)c(C(C)(C)C)c1` was tested, and the outcome was “inactive”.
For `CC/C=C\CC1=C(C)CCC1=O`, the outcome was “inactive”.
With `O=C(Oc1ccccc1)c1ccccc1` the outcome was “inactive”.
With `CC/C=C\CCCCCO` the outcome was “inactive”.
For `CC/C=C\CC/C=C/C(OCC)OCC`, the outcome was “inactive”.
`CCOc1ccc2c(c1)C(C)CC(C)(C)N2` (stereo not given) was tested, and the outcome was “inactive”.
`O=C(C1CCCCC1)N1CC(=O)N2CCc3ccccc3C2C1` (stereo not given) was tested, and the outcome was “inactive”.
With `COC(OC)C(C)c1ccccc1` (stereo not given) the outcome was “inactive”.
In the case of `C[C@H]1C[C@H]2[C@@H]3CCC4=CC(=O)C=C[C@]4(C)[C@@]3(F)[C@@H](O)C[C@]2(C)[C@@]1(O)C(=O)CO`, the AC50 is reported as 158 µM (active).
`O=C(C(=O)c1ccccc1)c1ccccc1` was tested, and the outcome was “inactive”.
With `Cc1cccnc1` the outcome was “inactive”.
`OCCOCCOCCOCCOCCO` was tested, and the outcome was “inactive”.
